Laboratory results reported in PubChem BioAssay (Tox21).
Inconclusive results are not listed. Unmarked numbers belong to inactive results. Activity calls are given as the source filed them. Calls follow the shape of the dose curve; as a rule, active = well fitted activation curve with a large enough effect in the repeat runs; inconclusive = weak or mixed curves; inactive = no such curve, though single readings can be large or run the other way.

Target: Aryl hydrocarbon receptor (Homo sapiens) (UniProt P35869)
Sequence (P35869 whole entry, looked up): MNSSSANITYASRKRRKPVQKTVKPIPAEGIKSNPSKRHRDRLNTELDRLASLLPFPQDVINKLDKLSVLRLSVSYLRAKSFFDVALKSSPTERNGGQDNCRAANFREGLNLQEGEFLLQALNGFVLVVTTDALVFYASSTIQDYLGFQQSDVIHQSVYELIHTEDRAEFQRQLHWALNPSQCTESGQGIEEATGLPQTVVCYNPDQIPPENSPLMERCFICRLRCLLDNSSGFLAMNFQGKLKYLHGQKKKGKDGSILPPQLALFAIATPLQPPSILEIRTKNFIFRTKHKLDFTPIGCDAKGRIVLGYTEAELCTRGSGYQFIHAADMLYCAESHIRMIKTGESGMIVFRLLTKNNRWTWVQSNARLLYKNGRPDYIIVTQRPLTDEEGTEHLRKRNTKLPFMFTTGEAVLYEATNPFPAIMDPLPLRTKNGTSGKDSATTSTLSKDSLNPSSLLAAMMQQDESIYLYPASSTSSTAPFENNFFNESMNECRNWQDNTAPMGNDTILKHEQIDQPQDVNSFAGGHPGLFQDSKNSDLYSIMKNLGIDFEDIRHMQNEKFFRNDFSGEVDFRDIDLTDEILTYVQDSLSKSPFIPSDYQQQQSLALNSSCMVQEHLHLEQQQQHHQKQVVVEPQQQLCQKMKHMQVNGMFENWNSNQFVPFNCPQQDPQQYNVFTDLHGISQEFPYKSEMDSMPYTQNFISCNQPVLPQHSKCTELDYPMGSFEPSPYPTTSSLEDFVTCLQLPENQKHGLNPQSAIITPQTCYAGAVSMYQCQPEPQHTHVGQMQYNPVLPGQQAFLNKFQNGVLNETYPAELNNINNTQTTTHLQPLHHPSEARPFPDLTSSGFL
Test: qHTS assay to identify small molecule that activate the aryl hydrocarbon receptor (AhR) signaling pathway (AID 743085); also: nearly all actives have a fitted effect of over 15% in size;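 as to activation: HG2L7.5c1 human HepG2 liver cells with stably integrated DRE-driven firefly reporter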
Details: HepG2 AhR-luc (HG2L7.5c1), luciferase, 24 h; series mostly up to 70.3 µM; activation: at the top concentration
Source text: U.S. Tox21 Program National Center for Advancing Translational Sciences [NCATS] NIH Chemical Genomics Center [NCGC] U.S. Environmental Protection Agency [EPA] National Institutes of Environmental Health Sciences [NIEHS] National Toxicology Program [NTP] U.S. Food and Drug Administration [FDA] Tox21 Assay overview: The Aryl hydrocarbon Receptor (AhR), a member of the family of basic helix-loop-helix transcription factors, is crucial to adaptive responses to environmental changes. AhR mediates cellular responses to environmental pollutants such as aromatic hydrocarbons through induction of phase I and II enzymes but also interacts with other nuclear receptor signaling pathways. A cell based HepG2-AhR-luc assay (HG2L7.5c1 cell line, developed by Dr. Michael S. Denison, University of California at Davis, was used to assess the activation of AhR. HepG2 (human hepatocellular carcinoma) cells were stably transfected with an Ah receptor-responsive firefly luciferase reporter gene plasmid containing 20 dioxin responsive elements and luciferase reporter gene. Increased luciferase activity can be used to identify the compounds that induce AhR activation.
Tox21 Assay Protocol Summary: 4000 cells in 5 uL/well were dispensed into white wall/solid bottom 1536-well plates using a Multidrop Combi (Thermo Fisher Scientific Inc., Waltham, MA) dispenser. After the assay plates were incubated at 37C for 5 h, 23 nL of compound or DMSO vehicle was transferred to the assay plates by a pintool station (Kalypsys, San Diego, CA). The plates were incubated at 37C for 24 hr. After 1 ul/well of CellTiter-Fluor reagent (Promega, Madison, WI) was added into the assay plates using a Flying Reagent Dispenser (FRD) (Aurora Discovery, CA), the assay plates were incubated at 37C for 30 min. The fluorescence intensity in the plates was measured using a ViewLux plate reader (PerkinElmer, Shelton, CT), followed by the addition of 4 uL of ONE-Glo Luciferase Assay reagent (Promega) using an FRD (Aurora Discovery). After the assay plates were incubated at room temperature for 30 min, luminescence intensity was measured using a ViewLux plate reader (Perkin Elmer).
% is scaled to controls: 0 for no effect and ±100 for the full control effect; potency is read from the fitted curve at half-maximal effect.

SMILES | activation | Potency
CNC(=O)CSP(=O)(OC)OC | 0.0053% | 
CC(C)(C)c1ccc(OP(=O)(Oc2ccccc2)Oc2ccccc2)cc1 | 8.25% [at 95 µM] | 
Brc1ccc(Oc2ccc(Br)cc2Br)c(Br)c1 | 2.87% | 
COc1ccc2c(c1OC)C(=O)O[C@@H]2[C@H]1c2cc3c(cc2CCN1C)OCO3 | 8.43% | 
Oc1cc(Cl)cc(Cl)c1 | 0.503% [at 95 µM] | 
N#Cc1c2ccccc2cc2ccccc12 | 4.9% | 
COc1ccc2c3c1O[C@H]1[C@H](O)CC[C@H]4[C@@H](C2)N(C)CC[C@@]341 | -2.52% | 
ClC1=C(Cl)[C@]2(Cl)[C@H]3[C@H]([C@@H]4C=C[C@H]3C4)[C@@]1(Cl)C2(Cl)Cl | -0.39% | 
[Cl][Hg][c]1ccccc1 | -8.43% | 
NC(=O)C(Cl)Cl | 0.373% | 
N#CC(C#N)=NNc1cccc(Cl)c1 | -0.897% | 
CC(=O)[O][Sn]([c]1ccccc1)([c]1ccccc1)[c]1ccccc1 | -13.2% | 
O=NN(CCO)CCO | -2.08% | 
CNN | 8.09% [at 95 µM] | 
CC(=O)[O-].CC(=O)[O-].O.O.O.[Pb+2] | -0.328% | 
CCC[CH2][Sn]([CH2]CCC)([CH2]CCC)[O][Sn]([CH2]CCC)([CH2]CCC)[CH2]CCC | -11.8% [at 8.47 µM] | 
N#CSCc1ccccc1 | -2% [at 95 µM] | 
O.O.O.O=C([O-])[C@H]([O-])[C@@H]([O-])C(=O)[O-].O=C([O-])[C@H]([O-])[C@@H]([O-])C(=O)[O-].[K+].[K+].[Sb+3].[Sb+3] | 0.182% [at 95 µM] | 
CC1(C)C(C=C(Cl)Cl)C1C(=O)OC(C#N)c1ccc(F)c(Oc2ccccc2)c1 (stereo not given) | 4.28% | 
CC(=O)[O][Pb]([c]1ccccc1)([c]1ccccc1)[c]1ccccc1 | -3.59% | 

SMILES | activation | Potency
C[C@H]1[C@H](c2ccc(Cl)cc2)SC(=O)N1C(=O)NC1CCCCC1 | 0.95% | 
CCCCON=O | 0.768% [at 95 µM] | 
CNC(C)(C)Cc1ccccc1 | -0.13% [at 32.5 µM] | 
CC(C)N(C(=O)CCl)c1ccccc1 |  | inactive
CCCN | 1.11% [at 95 µM] | 
CC(=O)O.CC(=O)O.CC(=O)O.CC(=O)O.CC(=O)O.CC(=O)O.CC(=O)O.O.O.[Cr].[Cr].[Cr] | -0.13% | 
Clc1ccc(C2(Cn3cncn3)OCCO2)c(Cl)c1 |  | inactive
O=[N+]([O-])[O-].[Tl+] | -0.463% [at 95 µM] | 
OCC(Br)CBr (stereo not given) | 3.1% [at 95 µM] | 
CCCCCCCc1ccc(O)cc1 | 4.4% | 
CCC(C)Br (stereo not given) | -0.594% [at 95 µM] | 
CCCCn1cc[n+](C)c1 (tested in a mixture with another compound) | 2.31% | 
CCCCC(CC)COC(=O)OOC(C)(C)C (stereo not given) | -1.06% | 
CCOC(=O)CCN(SN(C)C(=O)Oc1cccc2c1OC(C)(C)C2)C(C)C | 3.46% | 
CC[C@H](C)[C@H]1O[C@]2(C=C[C@@H]1C)C[C@@H]1C[C@@H](C/C=C(\C)[C@@H](O[C@H]3C[C@H](OC)[C@@H](O[C@H]4C[C@H](OC)[C@@H](NC)[C@H](C)O4)[C@H](C)O3)[C@@H](C)/C=C/C=C3\CO[C@@H]4[C@H](O)C(C)=C[C@@H](C(=O)O1)[C@]34O)O2 | -7.09% | 
ClC(Cl)C(Cl)(Cl)Cl | -2.57% | 
Cc1ccc2cc3c(ccc4ccccc43)c3c2c1CC3 |  | 0.487 µM (active)
CC(C)C(Br)C(=O)NC(N)=O (stereo not given) | -2.16% | 
CCO/N=C(\CC)C1=C(O)CC(c2c(C)cc(C)cc2C)CC1=O (stereo not given) | -7.41% | 
S=C=NCCc1ccccc1 |  | 54.6 µM (active)
